The values below come from publication PMC7862700, “An all-to-all approach to the identification of sequence-specific readers for epigenetic DNA modifications on cytosine”.

Experiment in all cases: DAPPL (digital affinity profiling via proximity ligation, sequencing); 10 mM Tris-HCl pH 7.5, 50 mM NaCl, 1 mM DTT, 4% glycerol, room temperature, 30 min; GST-TFs on glutathione beads, 16-mer random dsDNA library, 0.1% formaldehyde crosslink after washing; high values mean tight binding
The target of one assay is T1, FEV (Homo sapiens, UniProt Q99581 1-238).
T1 sequence: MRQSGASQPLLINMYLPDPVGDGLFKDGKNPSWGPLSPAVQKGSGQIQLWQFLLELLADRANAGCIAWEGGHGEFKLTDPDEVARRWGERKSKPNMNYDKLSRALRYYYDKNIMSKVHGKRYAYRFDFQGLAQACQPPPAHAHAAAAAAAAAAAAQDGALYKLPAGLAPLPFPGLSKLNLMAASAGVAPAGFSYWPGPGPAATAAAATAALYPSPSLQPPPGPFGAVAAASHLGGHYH
The following applies: protein: recombinant; tags: N-terminal GST; dsDNA, one strand shown. The gist of the method:
(§1)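 Beads coated with glutathione captured GST-fused human transcription factors that had been expressed in yeast, and the factors were then given DNA barcodes and pooled with a tag-only sample. The pools were incubated with 200 nmole of a random double-stranded 16-mer DNA library in Tris/NaCl/DTT/glycerol buffer for 30 min at room temperature, washed, crosslinked with 0.1% formaldehyde and proximity-ligated with BsaI/T4 ligase at 37 °C for 1 h. PCR amplification and Illumina NextSeq500 sequencing came last. Binding signal is each hexamer's read frequency for a factor divided by its frequency for the tag-only sample.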

Another assay deals with ETV5 (Homo sapiens, UniProt P41161 1-510). The following applies: protein: recombinant; tags: N-terminal GST; dsDNA, one strand shown. The procedure, abridged: as §1
Chain of ETV5 (P41161 whole entry): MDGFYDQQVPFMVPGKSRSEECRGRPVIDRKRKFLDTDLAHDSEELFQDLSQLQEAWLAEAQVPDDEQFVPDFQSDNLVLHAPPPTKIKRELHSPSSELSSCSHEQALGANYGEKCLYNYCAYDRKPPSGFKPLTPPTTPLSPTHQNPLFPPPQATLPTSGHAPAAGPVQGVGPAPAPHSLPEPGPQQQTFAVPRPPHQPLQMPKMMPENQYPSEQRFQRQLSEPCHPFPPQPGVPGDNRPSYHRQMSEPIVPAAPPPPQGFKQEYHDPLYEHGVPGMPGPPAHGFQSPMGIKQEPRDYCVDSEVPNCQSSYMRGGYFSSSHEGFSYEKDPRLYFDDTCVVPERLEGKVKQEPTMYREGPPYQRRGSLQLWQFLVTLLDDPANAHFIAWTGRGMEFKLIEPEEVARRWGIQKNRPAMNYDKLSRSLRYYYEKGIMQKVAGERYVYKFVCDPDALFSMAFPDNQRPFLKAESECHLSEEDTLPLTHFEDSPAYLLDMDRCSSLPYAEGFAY
The next assay concerns the target HSF1 (Homo sapiens, UniProt Q00613 1-529). To be noted: protein: recombinant; tags: N-terminal GST; chain copies: 3; dsDNA, one strand shown. The procedure, abridged: as §1
The target of the next assay is T2, SPIC (Homo sapiens, UniProt Q8N5J4 1-248).
T2 sequence: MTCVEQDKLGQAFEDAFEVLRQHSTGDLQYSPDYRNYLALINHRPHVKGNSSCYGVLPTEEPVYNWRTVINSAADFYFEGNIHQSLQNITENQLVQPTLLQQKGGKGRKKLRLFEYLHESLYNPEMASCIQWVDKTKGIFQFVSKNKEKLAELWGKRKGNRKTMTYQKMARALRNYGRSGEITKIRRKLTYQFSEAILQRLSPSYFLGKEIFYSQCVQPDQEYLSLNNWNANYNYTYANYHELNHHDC
The following applies: protein: recombinant; tags: N-terminal GST; dsDNA, one strand shown. The procedure, abridged:
as §1

In another assay the target is ELF4 (Homo sapiens, UniProt Q99607 1-663). The following applies: protein: recombinant; tags: N-terminal GST; dsDNA, one strand shown. The procedure, abridged:
as §1

The target of the next assay is T3, ELK4 (Homo sapiens, UniProt P28324-2 1-405).
T3 sequence: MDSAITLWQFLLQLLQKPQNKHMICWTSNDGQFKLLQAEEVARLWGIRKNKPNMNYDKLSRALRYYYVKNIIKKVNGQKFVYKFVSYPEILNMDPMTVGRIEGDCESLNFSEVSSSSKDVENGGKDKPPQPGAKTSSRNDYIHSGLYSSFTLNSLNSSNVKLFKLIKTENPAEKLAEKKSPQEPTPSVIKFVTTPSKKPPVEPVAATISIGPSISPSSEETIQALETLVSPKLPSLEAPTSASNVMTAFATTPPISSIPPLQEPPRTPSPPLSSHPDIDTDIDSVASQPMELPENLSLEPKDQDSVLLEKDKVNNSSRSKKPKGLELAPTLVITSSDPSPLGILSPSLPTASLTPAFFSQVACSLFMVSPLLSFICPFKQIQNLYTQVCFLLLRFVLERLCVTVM
The following applies: protein: recombinant; tags: N-terminal GST; dsDNA, one strand shown. The gist of the method: as §1

The next assay addresses T4, ETV2 (Homo sapiens, UniProt O00321 1-342).
T4 sequence: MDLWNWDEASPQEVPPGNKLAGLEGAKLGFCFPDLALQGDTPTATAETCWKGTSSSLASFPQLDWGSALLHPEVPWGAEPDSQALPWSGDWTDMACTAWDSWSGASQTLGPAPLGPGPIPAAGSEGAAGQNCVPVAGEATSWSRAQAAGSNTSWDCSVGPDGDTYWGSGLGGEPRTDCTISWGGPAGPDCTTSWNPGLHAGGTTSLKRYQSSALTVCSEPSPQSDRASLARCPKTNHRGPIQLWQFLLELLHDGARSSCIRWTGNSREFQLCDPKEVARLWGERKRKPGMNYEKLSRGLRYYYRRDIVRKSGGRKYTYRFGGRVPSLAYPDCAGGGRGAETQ
The following applies: protein: recombinant; tags: N-terminal GST; dsDNA, one strand shown. The procedure, abridged: as §1

A further assay addresses T5, ELF3 (Homo sapiens, UniProt P78545 1-371).
T5 sequence: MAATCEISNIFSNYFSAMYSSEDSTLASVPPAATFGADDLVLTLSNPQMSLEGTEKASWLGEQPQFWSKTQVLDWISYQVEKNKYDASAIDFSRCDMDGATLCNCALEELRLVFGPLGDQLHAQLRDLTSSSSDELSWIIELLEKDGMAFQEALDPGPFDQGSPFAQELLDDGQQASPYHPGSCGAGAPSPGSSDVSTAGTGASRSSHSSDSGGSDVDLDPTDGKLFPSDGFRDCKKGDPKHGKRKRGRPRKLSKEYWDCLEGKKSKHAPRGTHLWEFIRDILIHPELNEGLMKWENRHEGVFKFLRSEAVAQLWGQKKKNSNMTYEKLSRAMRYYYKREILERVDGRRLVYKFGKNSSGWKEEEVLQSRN
The following applies: protein: recombinant; tags: N-terminal GST; dsDNA, one strand shown. The procedure, abridged:
as §1

The target of a further assay is CRX (Homo sapiens, UniProt O43186 1-299). To be noted: protein: recombinant; tags: N-terminal GST; dsDNA, one strand shown. The procedure, abridged: as §1
Chain of CRX (O43186 whole entry): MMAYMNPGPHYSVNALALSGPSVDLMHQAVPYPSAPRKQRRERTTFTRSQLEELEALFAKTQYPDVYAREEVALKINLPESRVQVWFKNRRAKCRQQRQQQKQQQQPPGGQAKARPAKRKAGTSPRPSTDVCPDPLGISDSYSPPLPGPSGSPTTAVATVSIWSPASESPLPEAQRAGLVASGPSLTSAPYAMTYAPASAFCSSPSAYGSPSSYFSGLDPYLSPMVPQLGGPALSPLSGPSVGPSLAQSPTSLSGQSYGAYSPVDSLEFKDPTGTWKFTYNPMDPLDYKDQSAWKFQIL
In a further assay the target is ETV1 (Homo sapiens, UniProt P50549 1-477). To be noted: protein: recombinant; tags: N-terminal GST; dsDNA, one strand shown. The procedure, abridged:
as §1

Chain of HSF1 (Q00613 whole entry): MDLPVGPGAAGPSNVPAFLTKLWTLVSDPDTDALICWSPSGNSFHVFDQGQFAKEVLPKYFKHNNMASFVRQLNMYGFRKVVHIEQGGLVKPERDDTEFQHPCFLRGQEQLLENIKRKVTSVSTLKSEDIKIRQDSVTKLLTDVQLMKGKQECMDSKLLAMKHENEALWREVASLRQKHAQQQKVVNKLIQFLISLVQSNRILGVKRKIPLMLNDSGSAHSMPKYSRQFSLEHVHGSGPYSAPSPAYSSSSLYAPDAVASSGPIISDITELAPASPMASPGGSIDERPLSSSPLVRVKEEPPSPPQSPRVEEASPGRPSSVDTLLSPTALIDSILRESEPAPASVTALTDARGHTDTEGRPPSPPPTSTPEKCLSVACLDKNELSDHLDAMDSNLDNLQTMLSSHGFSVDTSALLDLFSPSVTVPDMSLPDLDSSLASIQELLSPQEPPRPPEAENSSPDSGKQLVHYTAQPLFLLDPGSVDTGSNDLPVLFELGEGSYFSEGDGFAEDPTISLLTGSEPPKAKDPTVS
Chain of ETV1 (P50549 whole entry): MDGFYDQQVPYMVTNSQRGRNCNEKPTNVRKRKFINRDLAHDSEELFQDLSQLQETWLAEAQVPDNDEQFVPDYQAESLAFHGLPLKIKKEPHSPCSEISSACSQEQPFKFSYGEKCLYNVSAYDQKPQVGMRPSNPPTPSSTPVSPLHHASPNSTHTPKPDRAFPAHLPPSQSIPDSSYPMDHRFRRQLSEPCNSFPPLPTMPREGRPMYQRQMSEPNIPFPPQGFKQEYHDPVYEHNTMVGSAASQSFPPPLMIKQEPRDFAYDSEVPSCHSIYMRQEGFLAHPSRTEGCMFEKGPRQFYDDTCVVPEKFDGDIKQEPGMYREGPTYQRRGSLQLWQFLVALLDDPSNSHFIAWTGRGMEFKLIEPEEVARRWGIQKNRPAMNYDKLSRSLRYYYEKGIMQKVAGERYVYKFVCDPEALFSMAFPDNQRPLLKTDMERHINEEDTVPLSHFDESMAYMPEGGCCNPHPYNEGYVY
Chain of ELF4 (Q99607 whole entry): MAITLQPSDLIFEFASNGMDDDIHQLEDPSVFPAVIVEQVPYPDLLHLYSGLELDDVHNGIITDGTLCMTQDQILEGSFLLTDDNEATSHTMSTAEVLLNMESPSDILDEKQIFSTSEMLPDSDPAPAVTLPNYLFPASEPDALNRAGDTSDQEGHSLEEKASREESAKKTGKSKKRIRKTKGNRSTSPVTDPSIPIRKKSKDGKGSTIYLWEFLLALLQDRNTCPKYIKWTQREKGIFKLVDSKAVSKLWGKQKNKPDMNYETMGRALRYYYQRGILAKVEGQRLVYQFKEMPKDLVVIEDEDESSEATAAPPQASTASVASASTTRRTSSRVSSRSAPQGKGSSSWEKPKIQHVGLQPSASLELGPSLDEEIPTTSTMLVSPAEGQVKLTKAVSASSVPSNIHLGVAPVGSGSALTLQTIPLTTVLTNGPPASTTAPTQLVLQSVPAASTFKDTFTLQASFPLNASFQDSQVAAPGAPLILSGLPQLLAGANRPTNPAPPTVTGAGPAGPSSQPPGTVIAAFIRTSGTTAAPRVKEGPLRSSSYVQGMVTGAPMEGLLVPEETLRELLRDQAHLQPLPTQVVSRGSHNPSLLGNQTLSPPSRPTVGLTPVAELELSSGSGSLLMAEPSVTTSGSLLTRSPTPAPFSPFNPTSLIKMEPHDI

With CCTGAC, the binding signal with FEV is 1.5 fold enrichment (6-mer frequency, TF over GST control); in the assay with ETV5, 1.71 fold enrichment (6-mer frequency, TF over GST control); with HSF1, 1.2 fold enrichment (6-mer frequency, TF over GST control); with SPIC, 1.3 fold enrichment (6-mer frequency, TF over GST control); with ELF4 it was 1.42 fold enrichment (6-mer frequency, TF over GST control); with ELK4, 1.5 fold enrichment (6-mer frequency, TF over GST control). Besides, the binding signal in the assay with ETV2 is 1.61 fold enrichment (6-mer frequency, TF over GST control); with ELF3, 1.7 fold enrichment (6-mer frequency, TF over GST control); in the assay with CRX, 1.11 fold enrichment (6-mer frequency, TF over GST control); with ETV1, 1.61 fold enrichment (6-mer frequency, TF over GST control).

For TACCAA, the binding signal with FEV was 1.14 fold enrichment (6-mer frequency, TF over GST control); with ETV5, 1.13 fold enrichment (6-mer frequency, TF over GST control); with HSF1, 1.14 fold enrichment (6-mer frequency, TF over GST control); with SPIC it was 1.01 fold enrichment (6-mer frequency, TF over GST control); with ELF4, 1.2 fold enrichment (6-mer frequency, TF over GST control); with ELK4 it was 1.23 fold enrichment (6-mer frequency, TF over GST control). The binding signal was 1.09 fold enrichment (6-mer frequency, TF over GST control) in the assay with ETV2; 1.05 fold enrichment (6-mer frequency, TF over GST control) with ELF3; 1.25 fold enrichment (6-mer frequency, TF over GST control) with CRX; 1.11 fold enrichment (6-mer frequency, TF over GST control) in the assay with ETV1.

As to TGCTAA, the binding signal is 1.29 fold enrichment (6-mer frequency, TF over GST control) with FEV; 1.29 fold enrichment (6-mer frequency, TF over GST control) with ETV5; 1.32 fold enrichment (6-mer frequency, TF over GST control) in the assay with HSF1; 1.26 fold enrichment (6-mer frequency, TF over GST control) with SPIC; 1.28 fold enrichment (6-mer frequency, TF over GST control) with ELF4; 1.42 fold enrichment (6-mer frequency, TF over GST control) with ELK4. Besides, the binding signal was 1.24 fold enrichment (6-mer frequency, TF over GST control) in the assay with ETV2; 1.15 fold enrichment (6-mer frequency, TF over GST control) in the assay with ELF3; 1.8 fold enrichment (6-mer frequency, TF over GST control) in the assay with CRX; 1.39 fold enrichment (6-mer frequency, TF over GST control) with ETV1.

Take TATATA: the binding signal was 1.21 fold enrichment (6-mer frequency, TF over GST control) with FEV; 1.28 fold enrichment (6-mer frequency, TF over GST control) in the assay with ETV5; 1.42 fold enrichment (6-mer frequency, TF over GST control) with HSF1; 1.21 fold enrichment (6-mer frequency, TF over GST control) with SPIC; 1.31 fold enrichment (6-mer frequency, TF over GST control) with ELF4; 1.38 fold enrichment (6-mer frequency, TF over GST control) with ELK4. In addition, the binding signal was 1.08 fold enrichment (6-mer frequency, TF over GST control) with ETV2; 1.35 fold enrichment (6-mer frequency, TF over GST control) with ELF3; 1.63 fold enrichment (6-mer frequency, TF over GST control) with CRX; 1.18 fold enrichment (6-mer frequency, TF over GST control) with ETV1.

TACAGA: the binding signal was 1.13 fold enrichment (6-mer frequency, TF over GST control) in the assay with FEV; 1.12 fold enrichment (6-mer frequency, TF over GST control) with ETV5; 1.28 fold enrichment (6-mer frequency, TF over GST control) in the assay with HSF1; 1.25 fold enrichment (6-mer frequency, TF over GST control) with SPIC; 1.13 fold enrichment (6-mer frequency, TF over GST control) with ELF4; 1.1 fold enrichment (6-mer frequency, TF over GST control) with ELK4. Further, the binding signal is 1.25 fold enrichment (6-mer frequency, TF over GST control) with ETV2; 1.11 fold enrichment (6-mer frequency, TF over GST control) in the assay with ELF3; 1.25 fold enrichment (6-mer frequency, TF over GST control) in the assay with CRX; 1.16 fold enrichment (6-mer frequency, TF over GST control) with ETV1.

Consider TTTGTT, for which the binding signal is 1.19 fold enrichment (6-mer frequency, TF over GST control) in the assay with FEV; 1.25 fold enrichment (6-mer frequency, TF over GST control) in the assay with ETV5; 1.3 fold enrichment (6-mer frequency, TF over GST control) with HSF1; 1.29 fold enrichment (6-mer frequency, TF over GST control) with SPIC; 1.3 fold enrichment (6-mer frequency, TF over GST control) with ELF4; 1.46 fold enrichment (6-mer frequency, TF over GST control) with ELK4. In addition, the binding signal is 1.33 fold enrichment (6-mer frequency, TF over GST control) with ETV2; 1.35 fold enrichment (6-mer frequency, TF over GST control) with ELF3; 1.46 fold enrichment (6-mer frequency, TF over GST control) with CRX; 1.25 fold enrichment (6-mer frequency, TF over GST control) with ETV1.

Turning to CCTCCA, the binding signal with FEV is 1.31 fold enrichment (6-mer frequency, TF over GST control); in the assay with ETV5, 1.34 fold enrichment (6-mer frequency, TF over GST control); with HSF1 it was 1.29 fold enrichment (6-mer frequency, TF over GST control); in the assay with SPIC it was 1.34 fold enrichment (6-mer frequency, TF over GST control); with ELF4, 1.38 fold enrichment (6-mer frequency, TF over GST control); with ELK4, 1.47 fold enrichment (6-mer frequency, TF over GST control). Also, the binding signal with ETV2 was 1.43 fold enrichment (6-mer frequency, TF over GST control); in the assay with ELF3, 1.02 fold enrichment (6-mer frequency, TF over GST control); with CRX, 1.12 fold enrichment (6-mer frequency, TF over GST control); in the assay with ETV1, 1.36 fold enrichment (6-mer frequency, TF over GST control).
